This is part of a sample that, as a whole, favours compounds with a hit. Of some 83,000 tested, about 20% had one in any assay.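 How to read the values: 0–100, growth inhibition (40 = 60% inhibited); 0, no net growth; -100 to 0, cell death (-40 = 40% of starting cells died; -100 = all dead).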 Activity calls are given as the source filed them. Rule for the calls: active = growth percent below 10; inactive = the rest.

Among the data in PubChem BioAssay (NCI) are growth values, retold here.

The subject of this test is MALME-3M melanoma. The experiment in a line: NCI-60 one-dose screen, 48 h (100 = growth as untreated, 0 = no growth, -100 = all killed). To be noted: 10 µM unless noted.
Take `N#C/C(=C\c1ccc(-c2ccc(Cl)c(Cl)c2)o1)c1nc(-c2ccco2)cs1`: the growth was 89.1% (inactive).

Take `CC(C)C1=C[C@@]23CC[C@@H]4[C@](C)(CCC[C@@]4(C)C(=O)N4CCCNCC4)[C@H]2C[C@@H]1[C@H]1C(=O)CCC(=O)[C@H]13`: the growth was 99.9% (inactive).

`COc1ccc(CCNc2nc(SC)nc(-c3cccc([N+](=O)[O-])c3)c2C#N)cc1OC`: the growth is 77.8% (inactive).

On to `Cc1cc(NS(=O)(=O)c2ccc(-c3cnc(C4CC4)o3)cc2)ccc1Cl`, for which the growth is 46.3% (inactive).

As to `COc1ccc(-c2cc(C(=O)N=Nc3c(O)[nH]c4ccc(Br)cc34)no2)cc1`, the growth is 92.4% (inactive).

As to `CCCOc1cc2ccccc2cc1C(=O)Nc1nc(NC)c2c(ccc3nccc32)[nH]1`, the growth was -80.7% (active).

With `CCCCN(CCCC)CCCn1c(-c2ccccc2)ccc1-c1ccccc1`, the growth was 86.2% (inactive).

Turning to `Cc1nc2ccccc2n1C(=O)C[C@@H]1NC(=S)NC1=O`, the growth is 83.8% (inactive).

On to `N#CCCN=Nc1c(O)[nH]c2ccc([N+](=O)[O-])cc12`, for which the growth was 110% (inactive).

With `Cc1cc(N2CCOCC2)nc(NCc2cc(Nc3ccnc4cc(Cl)ccc34)ccc2F)n1`, the growth was -73.7% (active).

For `Nc1n[nH]c2ccc([C@@H]3Nc4cc5c(cc4[C@H]4C6CCC(C6)[C@@H]34)C(=O)NC5)cc12` (stereo partly drawn), the growth was 49.8% (inactive).

On to `c1ccc(-c2c(-c3ccccc3)[n+](Cc3ccc4ccccc4c3)c(-c3ccc(-c4nc5ccccc5s4)cc3)n2Cc2ccc3ccccc3c2)cc1`, for which the growth was -78% (active).

Regarding `C=CC(=O)Nc1cccc(-c2nc(SC)nc(NCc3ccccc3)c2C#N)c1`, the growth was 66.4% (inactive).
